Bioassay records: PubChem, Broad Institute
Rows were chosen to be rich in hits. Some 3.4% of all compounds tested hit in one or more screens of this group.
Env fusion inh – inhibitors of HIV-1 Env-driven cell-cell fusion, primary screen, HeLa-JRFL effector, CEM21 target cells, luciferase; actives 1.1% (n = 360,000); inhibition, % at 12.3 µM; AID 651610, 2012;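 active means mean replicate inhibition score of at least 50 and every replicate individually at or above 50; inconclusive means only one of the two criteria met; inactive means mean below 50 and not all replicates reaching 50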
miR-122 sensor – miR-122 Renilla sensor signal increase in Huh7, primary screen, miR-122 inhibitor project, cell-based, single point, plate reader | activation (reporter increase), % at 12.5 µM | AID 602342, 2012 | actives 0.3% (n = 340,000) | Huh7 miR-122 Renilla luciferase sensor, 48 h; neutral wells = 0, positive control = 100;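 active means mean replicate activation score at least 90 and every replicate individually at or above 90; inconclusive means only one of the two criteria met; inactive means neither criterion met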;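 further: higher luciferase means less miR-122 activity so hits act as miR-122 inhibitors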
Wnt act – Wnt/beta-catenin pathway activators, primary screen, cell-based, plate reader, single point; AID 743398, 2014; activation, % at 9.35 µM; actives 1.2% (n = 300,000); Wnt/beta-catenin reporter cell assay, activator; in the data active means activation above about 30%, passing the limit was not always enough; inconclusive means no clear call, values can overlap the other calls
MITF act – activators of MITF-driven TRPM1 promoter reporter, primary screen, cell-based, SK-MEL-5, luciferase, single point. actives 0.75% (n = 300,000). SK-MEL-5 TRPM1-promoter luciferase, 24 h; % of positive control, neutral wells = 0. activation, % at 12.5 µM;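 active means mean activation of at least 80% with every replicate also reaching 80%; inconclusive means mean reaches 80% but some replicate falls short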
esBAF inh – Bmi1 luciferase reporter increase in mESCs, primary screen, esBAF inhibitor project, mouse ES cells, Bmi1 luciferase knock-in, single point; actives 2% (n = 350,000); AID 602393, 2012; reporter increase, % at 12.5 µM; 24 h; 100% = twice the neutral-well signal; in the data active means activation above about 40%; inconclusive means no clear call, values can overlap the other calls;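 further: a rise in the Bmi1 reporter signal indicates esBAF inhibition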
Each line names hits and unclear results; the compound was inactive in the other large screens; ! = not active in a repeat; [ ] = dose if it differs, or a comment.

Cc1cccc(-c2nc3cc(NC(=O)C4CCCO4)ccc3o2)c1 (configuration not stated)	none (no result: miR-122 sensor, esBAF inh)
COc1ccc(C#Cc2ccc3c(c2)[C@]2(C(=O)N3)[C@H](c3ccc(OCCO)cc3)N3[C@H](c4ccccc4)[C@H](c4ccccc4)OC(=O)[C@H]3[C@@H]2C(=O)NC[C@H](O)c2ccccc2)cc1	none (no result: miR-122 sensor, Wnt act, MITF act, esBAF inh)
O=C(CSc1nc2ccccc2c(=O)n1CCCN1CCOCC1)Nc1ccc(F)c(Cl)c1	Env fusion inh 71
O=C(Nc1ccccc1)N[C@H]1CC[C@@H](CCNS(=O)(=O)c2ccccc2F)O[C@H]1CO	none (no result: miR-122 sensor, Wnt act, MITF act)
Cc1cc2[nH]c(=O)c(=O)[nH]c2cc1S(=O)(=O)Nc1ccccc1F	none
CC(C)NC(=O)c1cc(-c2cccs2)on1	Wnt act 55 (no result: MITF act)
C[C@H](CO)N1C[C@H](C)[C@@H](CN(C)Cc2ccc(C(F)(F)F)cc2)Oc2ccc(NS(=O)(=O)c3ccc(Cl)cc3)cc2CC1=O	Env fusion inh 69.0[16.7 µM] (no result: Wnt act, MITF act)
COc1ccccc1C(=O)Nc1nc2ccccc2[nH]1	Env fusion inh 72.9
CCN(CC)C(=O)CC(c1ccc(N(C)C)cc1)c1c(OC)cc(OC)c2c(-c3ccccc3)cc(=O)oc12 (configuration not stated)	miR-122 sensor 99.1
COc1ccccc1OCC(=O)c1[nH]c(C)c(C(C)=O)c1C	Env fusion inh 73.9 (no result: Wnt act)
CC(=O)N(C)C[C@H]1Oc2cc(-c3ccc(C#N)cc3)ccc2S(=O)(=O)N([C@H](C)CO)C[C@H]1C	none (no result: Wnt act, MITF act)
O=C(NCc1ccccc1)c1cc(-c2ccco2)on1	esBAF inh 42 (no result: Env fusion inh)
Cc1cc2cc(OCc3ccccc3)ccc2n1C	none (no result: miR-122 sensor, MITF act)
CCCCn1cnc2c(sc3nc4c(cc32)CSC(C)(C)C4)c1=O	esBAF inh 47
O=C(C[C@@H]1C[C@H]2c3cc(NC(=O)C4CCOCC4)ccc3O[C@H]2[C@H](CO)O1)NCc1ccc(Oc2ccccc2)cc1	none (no result: Wnt act, MITF act)
COc1ccc(-c2nnc(-c3ccc(N)cc3)o2)cc1	Wnt act 53 (no result: MITF act)
C[C@H](O)C#Cc1ccc2c(c1)O[C@@H](CN(C)CC1CC1)[C@@H](C)CN([C@@H](C)CO)S2(=O)=O	none (no result: Wnt act, MITF act)
C[C@H](CO)N1C[C@H](C)[C@@H](CN(C)Cc2ccccc2C(=O)O)Oc2cc(-c3ccc(C(=O)N(C)C)cc3)ccc2S1(=O)=O	none (no result: Wnt act, MITF act)
C[C@@H]1CN([C@H](C)CO)C(=O)c2cc(-c3ccccc3F)cnc2O[C@@H]1CN(C)Cc1cccc(C(=O)O)c1	none (no result: Wnt act, MITF act)
CCOC(=O)c1nn(-c2ccc3c(c2)OCCO3)cc1O	MITF act 82
Cc1ccc(C(=O)Nc2nnc(NC(=S)Nc3ccccc3)s2)cc1	esBAF inh 56
O=C(NCC[C@@H]1CC[C@H](NS(=O)(=O)c2cccc(F)c2)[C@@H](CO)O1)c1cnccn1	none (no result: miR-122 sensor, Wnt act, MITF act)
Cc1ccc(-c2nc3ccc(NS(=O)(=O)c4ccccc4)cc3[nH]2)o1	esBAF inh 78 (no result: Env fusion inh)
C[C@@H]1CN([C@@H](C)CO)S(=O)(=O)c2ccc(/C=C/c3ccccc3)cc2O[C@H]1CN(C)Cc1cncnc1	none (no result: Wnt act, MITF act)
CCNC(=O)C[C@@H]1CC[C@H]2[C@@H](COC[C@H](O)CN2C(=O)c2cc(Cl)cc(Cl)c2)O1	none (no result: Env fusion inh, Wnt act, MITF act)
CCCNC(=O)N1C[C@@H]2[C@H](c3ccccc31)[C@H](CO)N2C(=O)NC(C)C	none (no result: Env fusion inh, Wnt act, MITF act)
COc1ccc(CCNC(=O)C2CC(c3ccccc3[N+](=O)[O-])=NO2)cc1 (configuration not stated)	esBAF inh 45
COc1cccc(/C=N/Nc2c(Cl)cncc2Cl)c1O	MITF act 112.6, esBAF inh inconclusive
O=C(O)C[C@H]1C[C@@H]2c3cc(NC(=O)Nc4ccccc4F)ccc3O[C@@H]2[C@H](CO)O1	none (no result: Wnt act, MITF act)
O=C(Nc1ncc(Cc2cccc(Cl)c2)s1)C1CCCO1 (configuration not stated)	MITF act 96.7 (no result: Env fusion inh, Wnt act, esBAF inh)
CCC(=O)Nc1cccc(-c2nc3ccc(C)cc3o2)c1	Wnt act 38 (no result: MITF act)
Cc1ccc(S(=O)(=O)N2CCN(C(=O)c3ccc4ccccc4n3)CC2)c(C)c1	esBAF inh 58 (no result: Env fusion inh)
COc1cccc(Nc2ncnc3sccc23)c1	esBAF inh 59.1
COc1cccc(NC(=S)NCc2ccncc2)c1	none (no result: miR-122 sensor, esBAF inh)
C[C@@H]1CCCCO[C@@H](CN(C)C(=O)Nc2ccccc2)[C@@H](C)CN([C@@H](C)CO)C(=O)c2cc(NC(=O)Nc3cccc4ccccc34)ccc2O1	none (no result: miR-122 sensor, Wnt act, MITF act, esBAF inh)
CCOC(=O)c1c(CSc2ccsc2)n(C)c2cc(Br)c(O)c(CN(C)C)c12	Env fusion inh 87 (no result: miR-122 sensor, esBAF inh)
CC(C)(C)c1ccc(C(=O)c2cn[nH]c2-c2ccccc2O)cc1	esBAF inh 62.6
COc1ccc(CCNC(=O)COC(=O)Cn2cnc3ccccc3c2=O)cc1	miR-122 sensor 186
CC1CCN(c2ccccc2NC(=O)c2cc([N+](=O)[O-])ccc2N2CCOCC2)CC1	Env fusion inh 60 (no result: esBAF inh)
CCCCC(=O)/C=C/n1c(=S)oc2ccccc21	esBAF inh 65
CN1CCc2c(sc(NC(=O)c3ccc4ccccc4c3)c2C(N)=O)C1	MITF act 121 (no result: Env fusion inh, Wnt act)
O=C(Nc1ccc2c(c1)OCO2)c1noc2c1CCCC2	Wnt act 38
COc1ccc2c(c1)CC/C(=C\c1ccc(OC)c(Cn3cccn3)c1)C2=O	esBAF inh 87 (no result: Wnt act, MITF act)
C/C=C/c1cnc2c(c1)C(=O)N([C@@H](C)CO)C[C@@H](C)[C@@H](CN(C)Cc1ccncc1)O2	none (no result: Wnt act, MITF act)
CCCCCCCCn1c2c(c(=N)c3ccccc31)CCC2	Env fusion inh 56 (no result: esBAF inh)
O=C(Nc1ccc2ccccc2c1)c1cccc([N+](=O)[O-])c1	MITF act 98, esBAF inh 86
Cc1ccc(C2/C(=C(/O)c3cnn(-c4ccccc4)c3C)C(=O)C(=O)N2CCN2CCOCC2)o1 (configuration not stated)	esBAF inh 50 (no result: Env fusion inh, Wnt act)
CCC(=O)Nc1ccc2c(c1)C(=O)N(C)C[C@@H](OC)[C@@H](C)CN(CCc1ccccc1)[C@H](C)CO2	none (no result: Wnt act, MITF act)
C[C@H]1CN([C@@H](C)CO)S(=O)(=O)c2ccc(C#CC3(O)CCCC3)cc2O[C@H]1CN(C)C(=O)Cc1ccncc1	none (no result: miR-122 sensor, Wnt act, MITF act)
CCCNC(=O)N1CC2(CCN(C(=O)c3ccncc3)CC2)c2c([nH]c3cc(OC)ccc23)[C@H]1CO	none (no result: miR-122 sensor, Wnt act, MITF act, esBAF inh)
CCN(CC)S(=O)(=O)c1ccc(Oc2ccc(S(=O)(=O)N(CC)CC)cc2)cc1	Env fusion inh 62 (no result: Wnt act, MITF act)
COc1ccc(-c2ccc(C(=O)Nc3ccc4c(c3)OCO4)c3occc23)c(C)c1	esBAF inh 59 (no result: MITF act)
COc1ccccc1C#Cc1cnc2c(c1)C(=O)N([C@@H](C)CO)C[C@@H](C)[C@@H](CN(C)C(C)=O)O2	none (no result: Wnt act, MITF act)
Fc1cccc(/C=N/Nc2nncc3ccccc23)c1	none
Cc1csc(=NC(=O)c2ccccc2)n1C	Wnt act 34, esBAF inh inconclusive (no result: MITF act)
